A selection: hits, their analogues and other compounds. The true share with any hit is near 5.8%.
ALOX12 inh – inhibitors of human 12S-lipoxygenase ALOX12; purified 12hLO, xylenol orange hydroperoxide absorbance; Potency, µM (top dose mostly 108 µM), usual class: inhibitors; 580,000 compounds, 1.1% hits; AID 1671190
Target sequence (P18054 whole entry, looked up): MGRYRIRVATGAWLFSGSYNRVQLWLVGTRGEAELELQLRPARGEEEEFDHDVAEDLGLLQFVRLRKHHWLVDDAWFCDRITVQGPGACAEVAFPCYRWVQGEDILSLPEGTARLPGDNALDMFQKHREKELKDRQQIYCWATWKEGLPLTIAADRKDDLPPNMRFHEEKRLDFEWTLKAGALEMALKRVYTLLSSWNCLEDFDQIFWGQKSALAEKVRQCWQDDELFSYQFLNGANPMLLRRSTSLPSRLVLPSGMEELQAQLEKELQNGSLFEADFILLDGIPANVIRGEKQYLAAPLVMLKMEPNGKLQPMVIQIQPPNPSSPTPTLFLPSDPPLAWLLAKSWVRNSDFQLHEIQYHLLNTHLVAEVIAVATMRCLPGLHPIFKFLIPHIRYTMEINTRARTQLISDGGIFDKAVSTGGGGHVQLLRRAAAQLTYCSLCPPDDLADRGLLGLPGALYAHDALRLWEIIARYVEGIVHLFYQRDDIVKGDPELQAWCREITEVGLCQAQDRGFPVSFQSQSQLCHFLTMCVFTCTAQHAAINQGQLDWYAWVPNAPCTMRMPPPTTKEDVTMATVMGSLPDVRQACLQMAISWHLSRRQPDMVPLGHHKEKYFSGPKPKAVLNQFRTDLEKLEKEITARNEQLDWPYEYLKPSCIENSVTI
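Hydroperoxide product was detected by ferrous iron/xylenol orange as the 573 to 405 nm absorbance ratio. Arachidonic acid at 40 uM (final) was turned over for 30 min at room temperature by 150 nM human 12hLO, pH 7.0 Hepes buffer, after 15 min compound preincubation.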
PINK1 modulator – changes PINK1 expression. AID 624263. Potency, µM (top dose mostly 76.6 µM), hits mostly activators. PINK1 immunofluorescence, high-content cytometry, 24 h. 410,000 compounds, 0.2% hits; active = well fitted activation curve with a large enough effect; inconclusive = small, poorly fitted or top-dose-only effect; cell line not stated here; also: nearly all actives have a fitted effect of over 65% in size
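Stable cell line, 250 cells/well, 12 h attachment; compounds pinned at 5 concentrations, 24 h; CCCP control. Fixed with nuclear dye, primary antibodies 12 h at 10 degrees C, secondary plus cell stain; laser-scanning cytometer read.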
MCF10A rerep – induces DNA re-replication in MCF 10a normal breast cells; 350,000 compounds, 2.9% hits; MCF 10A DNA re-replication, Hoechst nuclear intensity, 48 h; Potency, µM (highest dose often 46.1 µM), usual class: activators; also: nearly all actives have a fitted effect of over 50% in size
KB-V1 MDR tox – KB-V1 MDR subline cytotoxicity. KB-V1 MDR cells viability, CellTiter-Glo, 72 h. Potency, µM (highest dose often 46.1 µM), actives largely listed as cytotoxic. 400,000 compounds, 3.4% hits. AID 1347076; also: nearly all actives have a fitted effect of over 60% in size
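Luminescent ATP read-out (CellTiter-Glo, 10 min) measures survival of drug-selected KB-V1 MDR cells after 72 h, 37 degrees C compound exposure. Medium: phenol-red-free DMEM, 10% FBS. Values from fitted concentration-response curves.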
SW480 rereplic – induces DNA re-replication in SW480 colon adenocarcinoma cells; SW480 DNA re-replication, Hoechst DNA content imaging, 48 h; Potency, µM (doses to about 46.1 µM), actives largely listed as activators; 340,000 compounds, 1.8% hits; also: nearly all actives have a fitted effect of over 55% in size
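Readout is total intensity of Hoechst-stained nuclei, excited at 405 nm and collected at 500-530 nm. Compound treatment lasted 48 hr at 37 C in 5% CO2 before staining.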
KB-3-1 cytotox – KB-3-1 parental cell cytotoxicity. KB-3-1 viability, CellTiter-Glo ATP luminescence, 72 h. Potency, µM (highest dose often 46.1 µM), usual class: cytotoxic. 400,000 compounds, 1.4% hits. AID 1347075; also: nearly all actives have a fitted effect of over 60% in size
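Here the drug-naive KB-3-1 line serves as comparator for MDR sub-line selectivity; cells received compound titrations, 72 h at 37 °C, then CellTiter-Glo readout.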
Each line names hits and unclear results; the compound was inactive in the other large screens; ! = repeats disagree. Unless noted, calls follow the shape of the dose curve; as a rule, active = well fitted curve in the direction sought with a large enough effect; inconclusive = small, poorly fitted or top-dose-only effect, or another doubt; inactive = no such curve, though single readings can be large; an effect the other way counts as inactive or inconclusive.

CC(C)N1CCN(c2oc(C3CC3)nc2C#N)CC1	none (no result: PINK1 modulator, MCF10A rerep, KB-V1 MDR tox, SW480 rereplic, KB-3-1 cytotox)
Cc1ccc2c(c1)NP(=S)(Oc1ccccc1)N2 (configuration not stated)	none
c1ccc(-c2[nH]c(-c3ccccc3)[n+](CC3CO3)c2-c2ccccc2)cc1 (configuration not stated)	MCF10A rerep 13µM, KB-V1 MDR tox inconclusive, KB-3-1 cytotox inconclusive (no result: SW480 rereplic)
O=c1[nH]c(CN2CC=C(c3ccccc3)CC2)nc2cc(C(F)(F)F)ccc12	MCF10A rerep 14.6µM, KB-V1 MDR tox inconclusive
COc1ccccc1N1CCN(C(=O)[C@H]2CN3CCC2C[C@@H]3Cn2cc(CCO)nn2)CC1 (some centres not stated)	none (no result: PINK1 modulator, MCF10A rerep, KB-V1 MDR tox, SW480 rereplic, KB-3-1 cytotox)
Oc1cc[c]([Hg][Cl])cc1	MCF10A rerep 1.1µM, SW480 rereplic inconclusive (no result: ALOX12 inh, PINK1 modulator, KB-V1 MDR tox, KB-3-1 cytotox)
O=[N+]([O-])c1ccc(N2CCOCC2)c2c1no[n+]2[O-]	KB-V1 MDR tox 5.17µM, KB-3-1 cytotox inconclusive (no result: MCF10A rerep, SW480 rereplic)
CC1CCN(C[C@H]2CN3CC[C@H]2C[C@@H]3CNC(=O)Nc2cccc(C#N)c2)CC1	none (no result: PINK1 modulator, MCF10A rerep, KB-V1 MDR tox, SW480 rereplic, KB-3-1 cytotox)
O[C@H]1[C@H](NC2CCOCC2)[C@@H](C2CCCCC2)C[C@H]1O	none (no result: PINK1 modulator, MCF10A rerep, KB-V1 MDR tox, SW480 rereplic, KB-3-1 cytotox)
Cc1ccc(Sc2ccc(C=C3C(=O)N(C)C(=O)N(C)C3=O)o2)cc1	ALOX12 inh 35µM
O=c1oc2ccccc2c(O)c1C(c1ccccn1)c1c(O)c2ccccc2oc1=O	none
CCCOc1cccc(CCN)c1	none (no result: PINK1 modulator, MCF10A rerep, KB-V1 MDR tox, SW480 rereplic, KB-3-1 cytotox)
COc1ccc2cc1Oc1ccc(cc1)C[C@H]1c3cc(c(OC)cc3CCN1C)Oc1c(OC)c(OC)cc3c1[C@H](C2)N(C)CC3	ALOX12 inh inconclusive, MCF10A rerep inconclusive, KB-V1 MDR tox 16µM!, SW480 rereplic inconclusive, KB-3-1 cytotox inconclusive
Cc1cccc(-n2c(/C=C/c3ccccc3O)nc3ccccc3c2=O)c1	none (no result: MCF10A rerep, KB-V1 MDR tox, SW480 rereplic, KB-3-1 cytotox)
Cc1c(P(=S)(c2ccccc2)c2ccccc2)[n+]2ccccc2n1CCc1ccccc1	PINK1 modulator 25µM, KB-3-1 cytotox 13µM (no result: MCF10A rerep, SW480 rereplic)
Cn1nc(-c2ccc(OCC(=O)N3CCN(Cc4ccccc4)CC3)cc2)c2ccccc2c1=O	ALOX12 inh inconclusive, KB-V1 MDR tox 0.651µM!, KB-3-1 cytotox 5.8µM!
CCN(CC)c1ccc(/C=C2\C(=O)NC(=O)N(Cc3ccco3)C2=O)cc1	ALOX12 inh 45µM
c1ccc(C2c3ccccc3-n3nncc3CN2CC2CCCCC2)cc1 (configuration not stated)	MCF10A rerep inconclusive, KB-V1 MDR tox inconclusive
CC1C2Cc3ccc(O)cc3C1(C)CCN2CC1CC1 (configuration not stated)	none (no result: PINK1 modulator, MCF10A rerep, KB-V1 MDR tox, SW480 rereplic, KB-3-1 cytotox)
COc1ccc(CN2Cc3cnnn3-c3ccccc3C2c2ccccc2)cc1 (configuration not stated)	MCF10A rerep 16.4µM, KB-V1 MDR tox inconclusive, SW480 rereplic inconclusive, KB-3-1 cytotox inconclusive
CN1C(=O)C(=Cc2ccc(-c3cccc(Cl)c3)o2)C(=O)N(C)C1=O	MCF10A rerep inconclusive (no result: ALOX12 inh, PINK1 modulator, KB-V1 MDR tox, KB-3-1 cytotox)
Fc1ccc(C(OCCN2CCN(CCCc3ccccc3)CC2)c2ccc(F)cc2)cc1	ALOX12 inh 2.73µM!, MCF10A rerep 21.1µM, KB-V1 MDR tox 16.4µM, SW480 rereplic inconclusive, KB-3-1 cytotox inconclusive
COc1ccccc1NC(=O)COC(=O)c1cn(C)c2ccccc12	KB-V1 MDR tox 9.2µM
CCCNS(=O)(=O)c1ccc(OCC(=O)N2CCN(Cc3ccccc3)CC2)cc1	KB-V1 MDR tox 8.2µM, KB-3-1 cytotox inconclusive
Oc1cc(Cl)c(Cl)cc1Cl	ALOX12 inh inconclusive (no result: PINK1 modulator, KB-V1 MDR tox, KB-3-1 cytotox)
Oc1cccc[c]1[Hg][Cl]	SW480 rereplic inconclusive (no result: ALOX12 inh, PINK1 modulator, KB-V1 MDR tox, KB-3-1 cytotox)
Cc1noc(C)c1COc1ccc(CC(=O)N2CCN(CC(=O)N3CCOCC3)CC2)cc1	none (no result: PINK1 modulator, MCF10A rerep, KB-V1 MDR tox, SW480 rereplic, KB-3-1 cytotox)
COc1ccc(C2=NCC(=O)N(CC(=O)NCc3ccco3)c3sc4c(c32)CCCC4)cc1	none
O=C1NC2C(=CC(O)C(O)C2O)c2cc3c(c(O)c21)OCO3 (configuration not stated)	MCF10A rerep inconclusive, KB-V1 MDR tox inconclusive, SW480 rereplic inconclusive, KB-3-1 cytotox 0.1µM
C=CCN(C)C(=O)[C@H]1CN2CCC1C[C@@H]2Cn1cc(CCO)nn1 (some centres not stated)	none (no result: PINK1 modulator, MCF10A rerep, KB-V1 MDR tox, SW480 rereplic, KB-3-1 cytotox)
CCn1cc(C(=O)OC(C)C(=O)NC(=O)NC(C)(C)C)c2ccccc21 (configuration not stated)	none (no result: PINK1 modulator, MCF10A rerep, KB-V1 MDR tox, SW480 rereplic, KB-3-1 cytotox)

Compound activity from PubChem BioAssay.
